Earlier results, collected in PubChem BioAssay AID977611.
The whole screen tested about 3,900 compounds, of which about 3,900 (100%) were called active. The limit is not given here; nearly all actives have Kd up to about 4200 µM. So high a share suggests a set chosen from earlier hits. Some of the results follow. Starred links: 1 amine or outer side, 2 acyl side, 3 side chain; linkers in the order of their positions; H or OH if unused. Where a SMILES comes first, the peptide text is derived from it. Non-standard residues stand in square brackets, D forms with d. Square brackets hold non-standard residues; d marks the D form. Residues, ends and D or L forms follow the SMILES beside them. Peptide text beside a SMILES is read from it. [ ]: non-standard residue; d: D form. X1 = CNC(NC)NCCC[C@H](N[*:1])C(=O)[*:2]; Thr(P(OH)3+) = C[C@@H](O[P+](O)(O)O)[C@H](N)C(=O)O; Orn(CH(NH2)2) = NC(N)NCCC[C@H](N)C(=O)O; Lys(Me2) = CN(C)CCCC[C@H](N)C(=O)O; Lys(Me) = CNCCCC[C@H](N)C(=O)O; Abu = CC[C@H](N)C(=O)O

Assay: PubChem AID 977611
Conditions: PDB protein-ligand complexes, literature Kd

## NCCCCCC(=O)N[C@H]1Cc2ccccc2[C@@H]1Cc1ccc2c(c1C(=O)O)OCO2
protein: INTEGRASE, PDB entry 4cgi
  Kd: 752 µM (active)
protein: INTEGRASE, PDB entry 4cgj
  Kd: 1460 µM (active)

## O[P+](O)(O)O[P+](O)(O)O[P+](O)(O)O
protein: DNA primase small subunit, PDB entry 4lil
  Kd: 12.5 µM (active)
protein: Thiamine-triphosphatase, PDB entry 3tvl
  Kd: 100 µM (active)

## C[C@@H](O)[C@H](NC(=O)[C@@H]1CCCN1C(=O)[C@H](CO[P+](O)(O)O)NC(=O)[C@@H](N)Cc1ccc(O)cc1)C(=O)N[C@@H](CO)C(=O)N1CCC[C@H]1C(=O)N[C@@H](CO)C(=O)N[C@@H](Cc1ccc(O)cc1)C(=O)N[C@@H](CO[P+](O)(O)O)C(=O)N1CCC[C@H]1C=O
protein: CTD INTERACTING DOMAIN of RNA processing factor SCAF8, PDB entry 3d9l
  Kd: 68 µM (active)

## C[C@@H](O)[C@H](NC(=O)[C@@H]1CCCN1C(=O)[C@H](CO[P+](O)(O)O)NC(=O)[C@@H](N)Cc1ccc(O)cc1)C(=O)N[C@@H](CO[P+](O)(O)O)C(=O)N1CCC[C@H]1C(=O)N[C@@H](CO)C(=O)N[C@@H](Cc1ccc(O)cc1)C(=O)N[C@H](C=O)CO[P+](O)(O)O
protein: CTD INTERACTING DOMAIN of RNA processing factor SCAF8, PDB entry 3d9k
  Kd: 19 µM (active)

## CNc1nc(C)c(-c2nc(Nc3cccc(C(=O)N4CCOCC4)c3)ncc2C#N)s1
protein: CYCLIN-DEPENDENT KINASE 2, PDB entry 4bcq
  Kd: 0.147 µM (active)

## C[C@H](N)C(=O)N[C@@H](CCCNC(N)N)C(=O)N[C@H](C(=O)N[C@@H](CCCCN)C(=O)N[C@@H](CCC(N)=O)C(=O)N[C@H](C(=O)N[C@@H](C)C(=O)N[C@@H](CCCNC(N)N)C(=O)N[C@@H](CCCCN)C(=O)N[C@@H](CO)C(=O)O)[C@@H](C)O)[C@@H](C)O
protein: BHC80 PHD domain, PDB entry 2puy
  Kd: 30 µM (active)

## C[C@H](N)C(=O)N[C@@H](CCCNC(N)N)C(=O)N[C@H](C(=O)N[C@@H](CCCCN(C)C)C(=O)N[C@@H](CCC(N)=O)C(=O)N[C@H](C(=O)O)[C@@H](C)O)[C@@H](C)O (H-A[Orn(CH(NH2)2)]T[Lys(Me2)]QT-OH)
protein: WD-repeat protein 5(WDR523), PDB entry 2o9k
  Kd: 77 µM (active)
protein: bromodomain PHD finger transcription factor, PDB entry 2fsa
  Kd: 5 µM (active)

## C[C@H](N)C(=O)N[C@@H](CCCNC(N)N)C(=O)N[C@H](C(=O)N[C@@H](CCCCN)C(=O)N[C@@H](CCC(N)=O)C(=O)N[C@H](C(=O)O)[C@@H](C)O)[C@@H](C)O (H-A[Orn(CH(NH2)2)]TKQT-OH)
protein: Histone-lysine N-methyltransferase NSD3, PDB entry 4gne
  Kd: 3400 µM (active)

## C[C@H](N)C(=O)N[C@@H](CCCNC(N)N)C(=O)N[C@H](C(=O)N[C@@H](CCCCN)C(=O)N[C@@H](CCC(N)=O)C(=O)N[C@H](C(=O)N[C@@H](C)C(=O)N[C@@H](CCCNC(N)N)C(=O)N[C@@H](CCCCN)C(=O)O)[C@@H](C)O)[C@@H](C)O
protein: Histone-lysine N-methyltransferase NSD3, PDB entry 4gnf
  Kd: 450 µM (active)

## C[C@H](N)C(=O)N[C@@H](CCCNC(N)N(C)C)C(=O)N[C@H](C(=O)N[C@@H](CCCCN(C)C)C(=O)N[C@@H](CCC(N)=O)C(=O)N[C@H](C(=O)N[C@@H](C)C(=O)O)[C@@H](C)O)[C@@H](C)O (some centres not stated) (H-A[X1]T[Lys(Me2)]QTA-OH)
protein: hPHD-HD1 complex, PDB entry 2vpg
  Kd: 2.1 µM (active)

## CNCCCC[C@H](NC(=O)[C@@H](NC(=O)[C@H](CCCNC(N)N)NC(=O)[C@H](C)N)[C@@H](C)O)C(=O)N[C@@H](CCC(N)=O)C(=O)N[C@H](C(=O)O)[C@@H](C)O (H-A[Orn(CH(NH2)2)]T[Lys(Me)]QT-OH)
protein: human Chromodomain-helicase-DNA-binding protein 1(CHD1), PDB entry 2b2v
  Kd: 17 µM (active)

## C[C@H](N)C(=O)N[C@@H](CCCNC(N)N)C(=O)N[C@H](C(=O)N[C@@H](CCCCN)C(=O)N[C@@H](CCC(N)=O)C(N)=O)[C@@H](C)O
protein: WD-repeat protein 5(WDR5), PDB entry 2co0
  Kd: 3.3 µM (active)

## C[C@H](N)C(=O)N[C@@H](CCCNC(N)N)C(=O)N[C@H](C(=O)N[C@@H](CCCCN)C(=O)N[C@@H](CCC(N)=O)C(=O)O)[C@@H](C)O[P+](O)(O)O
protein: human Survivin, PDB entry 3uig
  Kd: 4.8 µM (active)

## CC[C@H](NC(=O)[C@@H](NC(=O)[C@H](CCCNC(N)N)NC(=O)[C@H](C)N)[C@@H](C)O)C(=O)N[C@@H](CCC(N)=O)C(=O)O (H-A[Orn(CH(NH2)2)]T[Abu]Q-OH)
protein: WD-repeat protein 5(WDR5), PDB entry 2h13
  Kd: 4.5 µM (active)
protein: WD-repeat protein 5(WDR523), PDB entry 2h9n
  Kd: 115 µM (active)

## CNC(NC)NCCC[C@H](NC(=O)[C@H](C)N)C(=O)N[C@H](C(=O)N[C@@H](CCCCN)C(=O)N[C@@H](CCC(N)=O)C(=O)N[C@H](C(N)=O)[C@@H](C)O)[C@@H](C)O (H-A[X1]TKQT-NH2)
protein: WD REPEAT-CONTAINING PROTEIN 5, WDR5, PDB entry 4a7j
  Kd: 0.1 µM (active)

## C[C@H](N)C(=O)N[C@@H](CCCNC(N)N)C(=O)N[C@H](C(=O)N[C@@H](CCCCN)C(=O)N[C@@H](C)C(=O)N[C@@H](C)C(=O)O)[C@@H](C)O[P+](O)(O)O (H-A[Orn(CH(NH2)2)][Thr(P(OH)3+)]KAA-OH)
protein: Baculoviral IAP repeat-containing protein 5, human Survivin, PDB entry 3ued
  Kd: 29.6 µM (active)

## C[C@H](N)C(=O)N[C@@H](CCCNC(N)N)C(=O)N[C@H](C(=O)N[C@@H](CCCCN)C(=O)N[C@@H](CCC(N)=O)C(=O)NCC(=O)O)[C@@H](C)O (H-A[Orn(CH(NH2)2)]TKQG-OH)
protein: WD-repeat protein 5(WDR523), PDB entry 2h9m
  Kd: 35 µM (active)

## CCC[C@H](NC(=O)[C@@H](NC(=O)[C@@H](NC(=O)[C@H](CC(N)=O)NC(=O)[C@@H]1CCCN1C(=O)[C@H](CC(C)C)NC(=O)[C@H](CO[P+](O)(O)O)NC(=O)[C@@H]1CCCN1C(=O)[C@@H](N)CO)[C@@H](C)CC)[C@@H](C)O)C(=O)O
protein: 14-3-3 protein gamma, PDB entry 3uzd
  Kd: 9 µM (active)

## CC(C)C[C@H](NC(=O)[C@H](CCC(=O)O)NC(=O)[C@@H]1CCCN1C(=O)[C@H](CCC(=O)O)NC(=O)[C@H](Cc1ccc(O[P+](O)(O)O)cc1)NC(=O)[C@@H]1CCCN1C(=O)[C@H](CC(N)=O)NC(=O)[C@H](Cc1ccccc1)NC(=O)[C@@H](N)CO)C(=O)O (H-SFNP[X1]EPEL-OH)
protein: E3 ubiquitin-protein ligase CBL, PDB entry 3buw
  Kd: 1.49 µM (active)

## H-STNPFL-OH
protein: epidermal growth factor receptor substrate 15(EH2 of Eps15), PDB entry 1ff1
  Kd: 12 µM (active)

## CC(C)C[C@H](NC(=O)[C@H](Cc1ccccc1)NC(=O)[C@@H](N)CO)C(=O)N[C@@H](CCC(N)=O)C(=O)N[C@@H](CCCNC(N)N)C(=O)N[C@@H](Cc1ccc(O[P+](O)(O)O)cc1)C(=O)N[C@@H](CO)C(=O)N[C@@H](CO)C(=O)N[C@@H](CC(=O)O)C(=O)N1CCC[C@H]1C(=O)N[C@H](C(=O)O)[C@@H](C)O (H-SFLQ[Orn(CH(NH2)2)][X1]SSDPT-OH)
protein: E3 ubiquitin-protein ligase CBL, PDB entry 3buo
  Kd: 0.88 µM (active)

## N[C@@H](Cc1c[nH]c2ccccc12)C(=O)NC1CCN(Cc2c[nH]c3ccccc23)CC1
protein: H-RasWT:Soscat:H-RasY64A:GppNHp complex, PDB entry 4nym
  Kd: 279 µM (active)

## NCC(=O)NC1CCN(Cc2c[nH]c3ccccc23)CC1
protein: H-RasWT:Soscat:H-RasY64A:GppNHp complex, PDB entry 4nyj
  Kd: 322 µM (active)
